# Calls of active or inactive are those of the source. No rule for the calls is given here.
# System: Potassium Channel [KATP]
# Experiment: off-target receptor, channel and CYP panel, profiling panel, selectivity assay for S1P3 agonist project, biochemical, Ricerca HitProfilingScreen, CYP450 (AID 540351)
# Details: Ricerca receptor/enzyme binding panel plus CYP450, at 30 µM, hits give high values
structure (smiles),measurement,value
O=C(c1cc(C2CC2)on1)N(C1CCCCC1)C1CCCCC1,inhibition,16% (inactive)

# From PubChem BioAssay AID540351 (The Scripps Research Institute Molecular Screening Center, 2011)
